According to PubChem BioAssay AID2284066 (EPA ToxCast):
Active and inactive are the calls of the source. How the source made its calls: active means hit-call score of the fitted dose curve at least 0.9, where 1 is the maximum; inactive means score below 0.9.

These compounds were tested against Tyrosine-protein kinase Fyn (Homo sapiens) (UniProt P06241) (assay: ERF_FR_ENZ_hFYN: Eurofins (ERF) Enzymatic Radiometric [Km ATP] KinaseProfiler LeadHunter Assay for human Fyn Tyrosine Kinase).
Procedure: ERF_FR_ENZ_hFYN is a biochemical, single-readout assay that uses extracted gene-proteins in a cell-free assay. Measurements were taken 1 hour after chemical dosing in a 96-well plate. See Fyn Human TK Kinase Enzymatic HTRF Assay [Km ATP], Cerep.ERF_FR_ENZ_hFYN is an assay component calculated from the ERF_FR_ENZ_hFYN assay. It is designed to measure enzyme activity using a type of enzyme reporter as detected by fluorescence intensity with HTRF technology.Data from the assay component ERF_FR_ENZ_hFYN was analyzed at the assay endpoint, ERF_FR_ENZ_hFYN, in the positive analysis fitting direction relative to DMSO as the negative control and baseline of activity. Using a type of enzyme reporter, loss-of-signal activity can be used to understand changes in enzymatic activity as they relate to gene FYN. To generalize the intended target to other relatable targets, this assay endpoint is annotated to the kinase intended target family, where the subfamily is non-receptor tyrosine […].
Fyn (h) is incubated with 50 mM Tris pH 7.5, 0.1 mM EGTA, 0.1 mM Na3VO4, 250 uM […] (Cdc2 peptide), 10 mM MgAcetate and [gamma-33P]-ATP (specific activity and concentration as required). The reaction is initiated by the addition of the Mg/ATP mix. After incubation for 40 minutes at room temperature, the reaction is stopped by the addition of phosphoric acid to a concentration of 0.5%. […]

Tyrosine-protein kinase Fyn (Homo sapiens), sequence (P06241 whole entry, looked up): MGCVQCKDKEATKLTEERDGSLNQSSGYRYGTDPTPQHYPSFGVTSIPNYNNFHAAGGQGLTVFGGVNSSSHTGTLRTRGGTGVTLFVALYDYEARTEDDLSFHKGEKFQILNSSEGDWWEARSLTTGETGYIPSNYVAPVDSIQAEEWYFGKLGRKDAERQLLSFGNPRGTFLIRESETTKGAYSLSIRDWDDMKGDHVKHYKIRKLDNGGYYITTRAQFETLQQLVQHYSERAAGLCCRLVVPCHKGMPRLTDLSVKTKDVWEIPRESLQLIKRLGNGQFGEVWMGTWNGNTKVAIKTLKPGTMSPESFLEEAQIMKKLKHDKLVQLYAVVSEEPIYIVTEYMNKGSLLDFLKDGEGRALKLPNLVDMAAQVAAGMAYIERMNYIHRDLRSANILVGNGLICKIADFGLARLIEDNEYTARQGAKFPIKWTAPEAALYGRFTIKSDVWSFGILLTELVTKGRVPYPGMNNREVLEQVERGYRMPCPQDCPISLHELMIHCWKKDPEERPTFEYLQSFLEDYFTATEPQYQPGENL

SMILES | AC50
O=C(/C=C/c1ccc(O)cc1)CC(=O)/C=C/c1ccc(O)cc1 | 992 nM (active)
